{"source": "PubChem BioAssay (NCATS)", "note": "Inconclusive results are not listed. Activity calls are given as the source filed them. Calls follow the shape of the dose curve; as a rule, active = well fitted inhibition curve with a large enough effect; inconclusive = small, poorly fitted or top-dose-only effect; inactive = no such curve, though single readings can be large or run the other way. % is scaled to controls: 0 for no effect and ±100 for the full control effect; potency is read from the fitted curve at half-maximal effect."}
{"assay": "Tertiary RLuc qRT-PCR qHTS assay for Zika virus inhibitors (AID 1347169); also: nearly all actives have a fitted effect of over 55% in size; as to activity change, negative = inhibition: top concentration of the series differs between compounds", "details": "infected Vero cells, reporter luminescence, 48-72 h; series mostly up to 45.9 µM", "procedure,_shortened": "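Inhibition of ZIKV-RLuc replication in Vero cells, read as Renilla luminescence 1-1.5 hrs after live-cell substrate addition, following 48-72 hrs infection at MOI 1-2 in presence of compound.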"}
{"smiles": "Cc1noc(-c2ccc(-c3ccc(CC(=O)O)cc3)cc2)c1NC(=O)O[C@H](C)c1ccccc1Cl", "Potency": "14.7 µM (active)"}
{"smiles": "C[C@H]1CO[C@@H]2Cn3cc(C(=O)NCc4ccc(F)cc4F)c(=O)c(O)c3C(=O)N12", "Potency": "inactive"}
{"smiles": "Cc1cc(C)c2c(c1)C(N(Cc1cc(C(F)(F)F)cc(C(F)(F)F)c1)c1nnn(C)n1)CCCN2CC1CCC(C(=O)O)CC1", "note": "(configuration not stated)", "Potency": "16.5 µM (active)"}
{"smiles": "O=C(Nc1ccc(-c2ccc(Cl)c(Cl)c2)cc1)C1=C(O)c2ccccc2S(=O)(=O)N1", "Potency": "26.2 µM (active)"}
{"smiles": "O=S(=O)(Nc1cc(Cl)c(Oc2cnc3ccccc3c2)c(Cl)c1)c1ccc(Cl)cc1Cl", "Potency": "9.3 µM (active)"}
{"smiles": "CC(C)C[C@H](C(=O)O)c1cc(-c2ccc(C(F)(F)F)cc2)cc(-c2ccc(C(F)(F)F)cc2)c1", "Potency": "9.3 µM (active)"}
{"smiles": "N#Cc1ccc(N2N=C3c4ccc(C(=O)O)cc4CC[C@@H]3[C@@H]2C2CCCC2)cc1Cl", "Potency": "14.7 µM (active)"}
{"smiles": "COc1ccc(CCO[C@@H]2O[C@H](CO[C@H]3OC[C@](O)(CO)[C@H]3O)[C@@H](OC(=O)/C=C/c3ccc(O)c(O)c3)[C@H](O[C@@H]3O[C@@H](C)[C@H](O)[C@@H](O)[C@H]3O)[C@H]2O)cc1OC", "Potency": "inactive"}
{"smiles": "CCC(C)/C=C(C)/C=C/C1=CC2=CC(=O)C3(C)OC(C)(O)C(C(=O)OC)C3C2=CO1", "note": "(configuration not stated)", "Potency": "inactive"}
{"smiles": "CC(C)(C)Sc1c(CC(C)(C)C(=O)O)n(Cc2ccc(Cl)cc2)c2ccc(OCc3ccc4ccccc4n3)cc12", "Potency": "11.7 µM (active)"}
{"smiles": "CCC(CC)(NC(=O)C(C)C)C(=O)N[C@@H](CCCN=C(N)N)C(=O)NC1(C(=O)NC(c2ccc(F)cc2)c2ccc(F)cc2)CCCC1", "Potency": "inactive"}
{"smiles": "CCCCCCCOc1cc2c(cc1/C(C)=C/c1ccc(C(=O)O)cc1)C(C)(C)CCS2(=O)=O", "Potency": "2.94 µM (active)"}
{"smiles": "CC(O)(C(=O)O)C1CCC2(C)C1CCC1(C)C2CCC2C3(C)CCC(O)C(C)(COC4OC(CO)C(O)C(O)C4O)C3CCC21C", "note": "(configuration not stated)", "Potency": "inactive"}
{"smiles": "COc1cc(C(=O)O)ccc1NC(=O)C1NC(CC(C)(C)C)C(C#N)(c2ccc(Cl)cc2F)C1c1cccc(Cl)c1F", "note": "(configuration not stated)", "Potency": "9.3 µM (active)"}
{"smiles": "C=C1/C(=C/C=C2\\CCC[C@]3(C)[C@@H]([C@H](C)/C=C/[C@@H](C)C(C)C)CC[C@@H]23)C[C@@H](O)C[C@@H]1O", "Potency": "3.3 µM (active)"}
{"smiles": "COc1ccc2nccc(C(=O)CC[C@@H]3CCN(CC#Cc4cc(F)cc(F)c4F)C[C@@H]3C(=O)O)c2c1", "Potency": "inactive"}
{"smiles": "C=C1C(=O)O[C@H]2CC(=C)[C@H]3CC[C@@](C)(O)[C@@H]3CC12", "note": "(some centres not stated)", "Potency": "inactive"}
{"smiles": "O=C(O)c1cccc(-c2ccc(-c3cn(C(=O)N4CCCCC4Cc4ccccc4)nn3)cc2)c1", "note": "(configuration not stated)", "Potency": "2.62 µM (active)"}
{"smiles": "CC1=C(C(=O)OC2CCCCC2)C(c2ccc([N+](=O)[O-])cc2)C2=C(CC(C)(C)CC2=O)N1", "note": "(configuration not stated)", "Potency": "inactive"}
{"smiles": "O=C(O)c1ccc(S(=O)(=O)N(Cc2ccc(OC(F)(F)F)cc2)c2ncc(C(F)(F)F)cc2Cl)cc1", "Potency": "18.6 µM (active)"}
{"smiles": "COc1ccc2cc(-c3cc(-c4cc(Cl)cc(Cl)c4)nn3C(C)c3ccc(C(=O)NCCC(=O)O)cc3)ccc2c1", "note": "(configuration not stated)", "Potency": "inactive"}
{"smiles": "O=C(Nc1ccc(/C=C/c2ccc(NC(=O)c3cc(S(=O)(=O)O)c4cccnc4c3O)cc2S(=O)(=O)O)c(S(=O)(=O)O)c1)c1cc(S(=O)(=O)O)c2cccnc2c1O", "activity change, negative = inhibition": "59.5% [at 5.25 µM] (inactive)"}
